The record followed here is PubChem BioAssay (NCATS).

“And” between values parts separate entries of the source, which are not always exact repeats. Equal values may be shown once. Unmarked numbers belong to inactive results. Inconclusive results are not listed. Some of the results follow. The source made the active and inactive calls. Unless noted, the call rests on the fitted dose curve; in most records, active means well fitted curve in the direction sought with a large enough effect; inconclusive means small, poorly fitted or top-dose-only effect, or another doubt; inactive means no such curve, though single readings can be large; an effect the other way counts as inactive or inconclusive.

A short description of assay [1]: qHTS assay to identify small molecules that stimulate interleukin-8 (IL-8) secretion (AID 651758; active means well fitted activation curve with a large enough effect in the signal ratio; the % refers to the signal ratio; further: potency means the concentration at half of the fitted maximal effect; on activation: 0% is about no effect). The method in brief: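 THP-1, 2000 cells/well; cpd 16 h, 37 C; add cryptate + XL665 anti-IL-8 Abs; RT 1-3 h; TR-FRET read.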
Assay [2] addresses Androgen receptor (Homo sapiens) (UniProt P10275). The assay is described as follows: qHTS assay for small molecule antagonists of androgen receptor signaling (AID 588516; active means well fitted curve in the direction sought with a large enough effect in the signal ratio, with a control signal flat, not every such curve was filed as active; the % refers to the signal ratio; further: on the % scale 0 is the no-effect control and ±100 the full control effect). Summed up: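 AR-UAS-bla-GripTite HEK 293 cells (2000/well, 5 h at 37 C) received compound titrations, then R1881 at 10 nM final; after 16 h at 37 C, CCF4 dye 2 h RT, beta-lactamase fluorescence read; IC50 from Hill fits.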

Assay [3] addresses Cytochrome P450 3A4 (Homo sapiens) (UniProt P08684). The assay is described as follows: qHTS Assay for Activators of Cytochrome P450 3A4 (AID 885). Further: nearly all actives have a fitted effect of over 65% in size. Summed up:
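Signal was normalized against complete inhibition by 57 uM ketoconazole. The reaction used 20nM CYP3A4 with 25uM Luciferin-PPXE, 10-min compound preincubation and a 60-min NADPH-supported step at RT.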

The target in assay [4] is ATP-dependent 6-phosphofructokinase (Trypanosoma brucei brucei) (UniProt O15648). As to the kind of experiment: qHTS Assay to Find Inhibitors of T. brucei phosphofructokinase: hit validation (AID 492961).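 Further: luminescence reports ADP formed as PFK phosphorylates fructose-6-phosphate with ATP; on the % scale 0 is the no-effect control and ±100 the full control effect.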 Summed up:
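Percent activity derived from corrected luminescence, normalized between 0x and 1x enzyme controls, then fitted to concentration-response curves. Conditions: 1.25 nM PFK, 0.1 mM ATP, 0.5 mM F6P, 45 min RT.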

A further assay relates to CP185. The assay is described as follows: qHTS profiling for inhibitors of Plasmodium falciparum proliferation (AID 504749).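 Further: 0% = DMSO vehicle and full inhibition = artemisinin control; nearly all actives have a fitted effect of over 60% in size.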 The conditions noted are these: P. falciparum in erythrocytes, SYBR Green DNA, 72 h; series mostly up to 28.7 µM. The method in brief:
(§1)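 Parasite proliferation within erythrocytes, 72 h exposure. Endpoint: SYBR Green I fluorescence after overnight lysis at room temperature. Controls: 0.29 uM artemisinin, DMSO.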

A further assay concerns CP191. The assay is described as above. The note with it: P. falciparum in erythrocytes, SYBR Green DNA, 72 h; series mostly up to 28.7 µM. Summed up: as §1
The next assay deals with CP192. Described as above. The conditions noted are these: P. falciparum in erythrocytes, SYBR Green DNA, 72 h; series mostly up to 28.7 µM. The method in brief: as §1
Another assay relates to CP194. Described as above. The note with it: P. falciparum in erythrocytes, SYBR Green DNA, 72 h; series mostly up to 28.7 µM. The method in brief:
as §1

Another assay deals with CP201. The assay is described as above. The conditions noted are these: P. falciparum in erythrocytes, SYBR Green DNA, 72 h; series mostly up to 28.7 µM. Summed up:
as §1

For another assay, the system named is CP203. The description is as above. The note with it: P. falciparum in erythrocytes, SYBR Green DNA, 72 h; series mostly up to 28.7 µM. The method in brief: as §1
The next assay concerns DFO2036. Described as above. The conditions noted are these: P. falciparum in erythrocytes, SYBR Green DNA, 72 h; series mostly up to 28.7 µM. Summed up:
as §1

A further assay concerns P94_40. The assay is described as above. The conditions noted are these: P. falciparum in erythrocytes, SYBR Green DNA, 72 h; series mostly up to 28.7 µM. The method in brief:
as §1

In the next assay the test system is PC49. The assay is described as above. The note with it: P. falciparum in erythrocytes, SYBR Green DNA, 72 h; series mostly up to 28.7 µM. The method in brief:
as §1

The subject of another assay is TAB113. The assay is described as above. The conditions noted are these: P. falciparum in erythrocytes, SYBR Green DNA, 72 h; series mostly up to 28.7 µM. The method in brief:
as §1

Assay [5] is described as follows: Counterscreen for APE1 Inhibitors: Fluorescent Dye Displacement Assay (AID 2564).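 Further: loss of thiazole orange fluorescence as the dye is displaced from duplex DNA; 0% = ThO with dsDNA and no compound and -100% = ThO without dsDNA.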 The method in brief:
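Compounds are scored by their ability to displace Thiazole Orange (250 nM) from a 50 nM TAMRA-tagged duplex bearing a tetrahydrofuran abasic site. Buffer is 50 mM Tris-HCl pH7.5, 50mM NaCl, 2 mM MgCl2, 0.01% Tween-20.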

In assay [6] the target is Endonuclease 4 (Escherichia coli (strain K12)) (UniProt P0A6C1). As to the kind of experiment: Counterscreen for APE1 Inhibitors: qHTS Assay for Inhibitors of Endonuclease IV (AID 2565).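 Further: plate controls were uninhibited enzyme wells for no effect and no enzyme buffer wells for full effect.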 The method in brief:
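Concentration-response counterscreen run identically to the APE1 assay: 15 min room-temperature preincubation of 2 nM enzyme with compound, reaction started with 50 nM quenched abasic DNA, progress taken from kinetic fluorescence.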

The target in assay [7] is DNA repair nuclease/redox regulator APEX1 (Homo sapiens) (UniProt P27695). The assay is described as follows: qHTS FP-Based Assay for Inhibitors of the Human Apurinic/apyrimidinic Endonuclease 1 (APE1) (AID 2573). Further: potency means the concentration at half of the fitted maximal effect.
Sequence of DNA repair nuclease/redox regulator APEX1 (Homo sapiens) (P27695 whole entry, looked up): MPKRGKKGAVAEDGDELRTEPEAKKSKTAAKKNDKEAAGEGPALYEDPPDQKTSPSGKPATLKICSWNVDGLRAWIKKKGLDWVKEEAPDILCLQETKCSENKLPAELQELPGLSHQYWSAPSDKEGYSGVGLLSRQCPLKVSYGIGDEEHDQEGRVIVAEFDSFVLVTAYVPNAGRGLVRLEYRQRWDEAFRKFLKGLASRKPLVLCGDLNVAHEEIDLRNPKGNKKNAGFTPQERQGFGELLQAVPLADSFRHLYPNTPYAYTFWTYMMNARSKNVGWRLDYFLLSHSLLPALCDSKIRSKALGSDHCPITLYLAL
Assay [8] shares this target. The assay is described as follows: Confirmation qHTS Assay for Inhibitors of the Human Apurinic/apyrimidinic Endonuclease 1 (APE1) (AID 2572). Further: nearly all actives have a fitted effect of over 30% in size. Further: potency means the concentration at half of the fitted maximal effect. Summed up: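 No-enzyme wells served as negative control, enzyme-only wells as full activity. APE1 with compound for 15 min RT; 50 nM final fluorophore/quencher abasic duplex started the reaction; read 3 minus read 1 at 525/598 nm.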

The target of assay [9] is Androgen receptor (Homo sapiens) (UniProt P10275). The assay is described as follows: qHTS assay for small molecule agonists of androgen receptor signaling (AID 588515; active means well fitted curve in the direction sought with a large enough effect in the signal ratio, with a control signal flat; the % refers to the signal ratio; further: on the % scale 0 is the no-effect control and ±100 the full control effect). The conditions noted are these: AR-UAS-bla HEK293, beta-lactamase ratio, agonist 16 h; stronger effect = higher value. Summed up:
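EC50 and efficacy came from Hill fits of titrations (up to 92 uM) normalized to 30 nM R1881 as 100% and DMSO as 0%. Compound exposure was 16 h at 37 C on AR-UAS-bla HEK293 cells, with a 405/460/530 nm CCF4 fluorescence read.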

For assay [10], the target named is DNA dC->dU-editing enzyme APOBEC-3G (Homo sapiens) (UniProt Q9HC16). As to the kind of experiment: qHTS for inhibitors of Vif-A3G interactions: Validation (AID 588379). Further: 0% is about no effect. The method in brief: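 HeLa cells stably expressing Vif and A3G-eYFP, 700 cells/well, incubated overnight at 37 deg C, then exposed to compound overnight at 37 deg C. Inhibition of Vif-mediated degradation read as increased yellow fluorescence (Ex 488/Em 500-530) by laser-scanning cytometry.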
Sequence of DNA dC->dU-editing enzyme APOBEC-3G (Homo sapiens) (Q9HC16 whole entry, looked up): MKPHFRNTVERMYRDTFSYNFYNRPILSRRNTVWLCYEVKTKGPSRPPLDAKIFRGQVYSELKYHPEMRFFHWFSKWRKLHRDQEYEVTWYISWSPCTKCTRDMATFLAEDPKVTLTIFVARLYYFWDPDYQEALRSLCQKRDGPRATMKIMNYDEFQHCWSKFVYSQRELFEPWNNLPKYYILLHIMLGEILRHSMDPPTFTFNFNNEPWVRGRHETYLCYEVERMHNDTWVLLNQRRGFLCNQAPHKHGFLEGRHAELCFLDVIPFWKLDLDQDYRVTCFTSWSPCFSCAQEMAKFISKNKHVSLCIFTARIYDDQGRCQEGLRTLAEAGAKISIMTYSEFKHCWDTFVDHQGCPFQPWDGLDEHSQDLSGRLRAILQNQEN

Sequence of Cytochrome P450 3A4 (Homo sapiens) (P08684 whole entry, looked up): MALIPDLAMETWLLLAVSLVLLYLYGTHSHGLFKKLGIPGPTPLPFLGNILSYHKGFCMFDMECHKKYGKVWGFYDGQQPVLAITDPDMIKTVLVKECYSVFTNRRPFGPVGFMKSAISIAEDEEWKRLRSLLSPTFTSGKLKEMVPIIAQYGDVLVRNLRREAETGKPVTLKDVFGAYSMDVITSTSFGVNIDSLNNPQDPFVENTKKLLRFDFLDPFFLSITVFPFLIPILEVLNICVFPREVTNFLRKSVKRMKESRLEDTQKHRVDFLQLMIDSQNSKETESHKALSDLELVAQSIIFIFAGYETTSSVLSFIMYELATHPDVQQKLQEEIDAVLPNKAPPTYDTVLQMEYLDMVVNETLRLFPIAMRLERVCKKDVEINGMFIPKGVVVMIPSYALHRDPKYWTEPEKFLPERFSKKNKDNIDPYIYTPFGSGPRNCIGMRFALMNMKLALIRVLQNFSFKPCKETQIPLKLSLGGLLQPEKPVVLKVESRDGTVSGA
Sequence of Androgen receptor (Homo sapiens) (P10275 whole entry, looked up): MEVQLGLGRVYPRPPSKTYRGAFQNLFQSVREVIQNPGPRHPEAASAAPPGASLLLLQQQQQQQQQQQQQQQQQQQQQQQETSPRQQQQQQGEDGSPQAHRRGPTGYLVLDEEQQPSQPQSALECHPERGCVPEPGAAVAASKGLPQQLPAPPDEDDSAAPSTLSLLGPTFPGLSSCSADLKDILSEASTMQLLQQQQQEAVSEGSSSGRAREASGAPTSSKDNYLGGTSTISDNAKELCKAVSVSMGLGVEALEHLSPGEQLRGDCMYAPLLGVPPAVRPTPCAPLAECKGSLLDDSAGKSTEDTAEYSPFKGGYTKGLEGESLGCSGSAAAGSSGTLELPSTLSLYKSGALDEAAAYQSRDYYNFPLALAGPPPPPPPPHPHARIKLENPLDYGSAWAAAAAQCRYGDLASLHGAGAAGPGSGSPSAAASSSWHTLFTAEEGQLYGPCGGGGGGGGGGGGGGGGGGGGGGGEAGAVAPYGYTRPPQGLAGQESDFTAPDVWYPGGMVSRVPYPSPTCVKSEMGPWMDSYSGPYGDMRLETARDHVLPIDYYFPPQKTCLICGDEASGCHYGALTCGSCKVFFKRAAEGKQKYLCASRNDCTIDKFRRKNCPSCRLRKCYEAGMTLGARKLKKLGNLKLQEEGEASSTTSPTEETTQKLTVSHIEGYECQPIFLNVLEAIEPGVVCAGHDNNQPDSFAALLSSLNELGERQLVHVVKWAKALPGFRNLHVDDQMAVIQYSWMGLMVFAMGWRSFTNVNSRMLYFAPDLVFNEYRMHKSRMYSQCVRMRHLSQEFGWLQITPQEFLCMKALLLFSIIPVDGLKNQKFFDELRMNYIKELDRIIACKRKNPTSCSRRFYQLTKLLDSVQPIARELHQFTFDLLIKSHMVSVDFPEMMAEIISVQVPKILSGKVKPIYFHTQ
Sequence of ATP-dependent 6-phosphofructokinase (Trypanosoma brucei brucei) (O15648 whole entry, looked up): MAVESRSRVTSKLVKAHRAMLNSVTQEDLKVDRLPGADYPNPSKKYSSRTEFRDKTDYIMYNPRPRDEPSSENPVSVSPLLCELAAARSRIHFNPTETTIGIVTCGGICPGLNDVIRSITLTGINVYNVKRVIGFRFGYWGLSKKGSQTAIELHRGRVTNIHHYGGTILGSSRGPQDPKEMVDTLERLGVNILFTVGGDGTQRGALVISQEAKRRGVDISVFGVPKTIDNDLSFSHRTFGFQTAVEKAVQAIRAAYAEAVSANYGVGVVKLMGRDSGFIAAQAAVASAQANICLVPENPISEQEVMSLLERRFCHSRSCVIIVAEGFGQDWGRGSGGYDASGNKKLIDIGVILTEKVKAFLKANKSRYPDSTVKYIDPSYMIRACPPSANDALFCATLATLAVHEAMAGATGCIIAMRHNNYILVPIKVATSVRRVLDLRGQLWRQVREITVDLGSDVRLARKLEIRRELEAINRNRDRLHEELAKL

In the case of `CCCCCCCCOc1ccc(C(=O)O)cc1`, the Potency in assay [1] is 66.8 µM (active).
Take `C/C=C/C=C/C=O`: in [2], the result was inactive.
Regarding `Cc1cc(-c2ccc(N=Nc3cc(S(=O)(=O)O)c4ccccc4c3N)c(C)c2)ccc1N=Nc1cc(S(=O)(=O)O)c2ccccc2c1N`, the Potency entry in assay [3] is “inactive”.
In the case of `C=C1CC[C@H](O)C/C1=C/C=C1\CCC[C@]2(C)[C@@H]([C@H](C)CCCC(C)C)CC[C@@H]12`, the Potency result (in assay [3]; in the assay on CP185; in the assay on CP191; in the assay with CP192; with CP194; in the assay with CP201) was “inactive” each time. The Potency result in the assay on CP203, in the assay on DFO2036, with P94_40, in the assay on PC49 and in the assay on TAB113 was “inactive” in each case. The molecule was called inactive in assay [4].
Take `Nc1ccc(N=Nc2ccccc2)c(N)c1`: in [3], the Potency result is “inactive”.
On to `O=c1nc2s/c(=C\c3ccco3)c(=O)n2nc1Cc1ccccc1`, for which the result in assay [5] and in assay [6] was inactive. Further, in assay [7], the Potency result is “inactive”.
Turning to `N/C(=N\OC(=O)Nc1ccccc1)c1ccno1`, the outcome in assay [5] and in assay [6] was inactive. Further, the Potency result in assay [8] and in [7] was “inactive” throughout.
In the case of `CC(C)(C)C(=O)C1C(=O)c2ccccc2C1=O`, the Potency result in assay [1] was “inactive”.
The same measure, in the same setting: with `Cc1ccccc1OCC1CO1` (centres undefined) the entry was “inactive”.
In the case of `CC1=C(/C=C/C(C)=C/C=C/C(C)=C/C=O)C(C)(C)CCC1`, the Potency result in assay [3] is “inactive”. The Potency in assay [1] was 0.422 µM (active).
For `CC/C=C/C/C=C/C/C=C/CCCCCCCC(=O)OCC`, the Potency entry in [3] was “inactive”.
As for `O=C(O)/C=C/c1ccc(/C=C/C(=O)O)cc1`, in [9], the activation is -7.2%.
For `S=C(NC1CCCCC1)NC1CCCCC1`, the Potency entry in assay [3] is “inactive”.
`C=CCn1c(=S)[nH]c2scc(-c3ccco3)c2c1=O`: the result in assay [5] and in assay [6] was inactive. Also, the Potency result in assay [7] was “inactive”.
For `Cc1ccc(-c2nc(SCC(=O)Nc3ccccc3OC(F)F)c3c(C)c(C(=O)O)sc3n2)cc1`, the result in assay [5] and in assay [6] was inactive. The Potency is 7.94 µM (active) in assay [8] and 11.2 µM (active) in [7].
Consider `c1ccc2c(c1)ccc1ccccc12`, for which the activation in [9] was -2.75% and -0.0415%. In addition, in assay [2], the outcome was inactive.
For the molecule `CN(C)c1ccc(C(=N)c2ccc(N(C)C)cc2)cc1`, in assay [3], the Potency entry is “inactive”. Also, the Potency in assay [1] was 66.8 µM (active).
Consider `CCc1ccc(C(c2ccc(CC)cc2)C(Cl)Cl)cc1`, for which the activation in assay [9] is -10.8%.
As for `O=[N+]([O-])c1cc(N(CCO)CCO)ccc1NCCO`, in assay [9], the activation is 15% and 1.64%. In assay [2], the result was inactive.
For the molecule `Cc1c(C(=O)O)c(O)cc2c1C(=O)c1c(O)c([C@H]3O[C@H](CO)[C@@H](O)[C@H](O)[C@H]3O)c(O)c(O)c1C2=O`, the Potency result (in assay [3]; with CP185; in the assay on CP191; in the assay on CP192; with CP194; in the assay on CP201) was “inactive” throughout. For the same molecule, the Potency entry in the assay on CP203, in the assay on DFO2036, with P94_40, in the assay with PC49 and in the assay on TAB113 was “inactive” throughout. Further, the molecule was called inactive in assay [4] and in [10].
Regarding `Nc1ccc2c(c1)C(=O)c1ccccc1C2=O`, in assay [3], the Potency entry is “inactive”.
Consider `Cc1ccc(Cc2cnc(N)s2)o1`, for which the call in assay [5] and in assay [6] was inactive. Also, the Potency result in assay [8] was “inactive”.
In the case of `Nc1cnn([C@@H]2O[C@H](CO)[C@@H](O)[C@H]2O)c(=O)n1`, the Potency in [1] is 75 µM (active).
Turning to `Cc1cc2nc(N)sc2cc1C`, the Potency entry in assay [3] is “inactive”.
Take `COc1cc([C@H](Cc2ccccc2)NC(C)=O)oc(=O)c1`: in assay [6], the outcome was inactive.
